SMILES strings stand for the structures. Records with an inconclusive call do not appear. Active and inactive are the calls of the source. How the source made its calls: active means hit-call score of the fitted dose curve at least 0.9, where 1 is the maximum; inconclusive means response in the unintended direction; inactive means score below 0.9.

This assay deals with frog Glucocorticoid Receptor (GR), gene 397897. As to the kind of experiment: ATG_frGR_EcoTox2: Attagene TRANS-FACTORIAL EcoTox-2 HepG2 Assay for frog Glucocorticoid Receptor (GR). Here is the method: ATG_EcoTox2 is a cell-based, multiplexed assay created by modifying the existing Attagene TRANS-FACTORIAL system to include a panel of nuclear receptors from some or all the following species: human (Homo sapiens), african clawed frog (Xenopus laevis), rainbow trout (Oncorhynchus mykiss), japanese medaka (Oryzias latipes), and zebrafish (Danio rerio). The ECOTOX2-FACTORIAL format uses HepG2, a human liver cell line, with measurements taken at 24 hours after chemical dosing in a 24-well plate. ATG_frGR_EcoTox2 is one of 29 assay components calculated in the ATG_EcoTox2 assay. It is designed to make measurements of mRNA induction, a form of inducible reporter, as detected with fluorescence intensity signals by Reverse transcription polymerase chain reaction (RT-PCR) and Capillary electrophoresis technology.The assay endpoint ATG_frGR_EcoTox2 was analyzed in the positive analysis fitting direction relative to DMSO as the negative control and baseline of activity. Using a type of inducible reporter, measures of mRNA for gain-of-signal activity can be used to understand the reporter gene at the transcription factor-level as they relate to the gene for glucocorticoid receptor. Furthermore, this assay endpoint can be referred to as a primary readout, because this assay has produced multiple assay endpoints where this one serves a reporter gene function. To generalize the intended target to other relatable targets, this assay endpoint is annotated to the nuclear receptor intended target family, where the subfamily is steroidal.
Human liver HepG2 cells are transiently transfected with multiple reporter transcription units (MRTUs) in 6-well plates using FuGene 6 reagent (Roche; 3 ml FuGene/1 mg DNA). The MRTU constructs are regulated by a cis-regulating element (promoter). Each RTU expresses a GAL4-UAS that regulates the transcription of a nearby target reporter gene sequence. A major difference between the CIS and TRANS system is that in CIS activities of endogenous TFs are measured, whereas the TRANS assay evaluates changes in activities of exogenous, chimeric NR-Gal4 proteins. […] At the end of 24 hour incubation, total RNA was isolated using TriZol reagent (Invitrogen). The isolated RNA is then reverse-transcribed using oligo(dT) primer and Mo-MLV reverse transcriptase (Invitrogen) with DNAse I (Ambion) treatment for 30 min. The one-tenth of the produced cDNA was amplified by PCR using Taq DNA polymerase (Invitrogen) and two reporter sequence-specific primers. The PCR products were fluorescently labeled by primer extension with 6-arboxyfluorescein (6-FAM) 5'-labeled reporter sequence-specific primer (2 min at 95 C, 20 s at 68 C and 10 min at 72 C) and these products were digested with 5U of HpaI (New England Biolabs) for 2h at 37 C. The fragments were purified using Qiaquick PCR columns (Qiagen), analyzed on an ABI 3130xL genetic analyzer (Applied Biosystems) with peak positions identified by using a set of X-rhodamine (ROX)-labeled MapMarker1000 molecular weight standards (BioVentures). The raw capillary electrophoresis data was processed using Attagraph software (Attagene).
As for `CC(C)(Oc1ccc(C2CC2(Cl)Cl)cc1)C(=O)O` (stereo unspecified), the result was inactive. The same measure, in the same setting: then `CC(C)(Oc1ccc(CCNC(=O)c2ccc(Cl)cc2)cc1)C(=O)O`, with “inactive”; and `Cc1ccc(C)c(OCCCC(C)(C)C(=O)O)c1`, with “inactive”; and `C=C(c1ccc(C(=O)O)cc1)c1cc2c(cc1C)C(C)(C)CCC2(C)C`, with “inactive”.

As to `CN(CCOc1ccc(CC2SC(=O)NC2=O)cc1)c1ccccn1` (stereo unspecified), the AC50 was 30.8 µM (active). As for `Cc1cccc(Nc2cc(Cl)nc(SCC(=O)O)n2)c1C`, the call was inactive. Turning to `CC(C)OC(=O)C(C)(C)Oc1ccc(C(=O)c2ccc(Cl)cc2)cc1`, the outcome was inactive. On to `CC(c1cc2ccccc2s1)N(O)C(N)=O` (stereo unspecified), for which the concentration at half-maximal activity (AC50) was 34.3 µM (active). Still for that read-out and setting: for `C[C@@H]1C[C@H]2[C@@H]3CCC4=CC(=O)C=C[C@]4(C)[C@@]3(F)[C@@H](O)C[C@]2(C)[C@@]1(O)C(=O)COP(=O)(O)O` the value was 0.00998 µM (active). As for `CC(C)(Oc1ccc(Cl)cc1)C(=O)O`, the compound was classed as inactive. Same read-out and setting: for `C[C@]12C=CC(=O)C=C1CC[C@@H]1[C@@H]2C(=O)C[C@@]2(C)[C@H]1CC[C@]2(O)C(=O)CO` the value was “inactive”.

(Values after PubChem BioAssay AID2284330 (EPA ToxCast).)
